Compounds with a hit are over-represented: about 2.3% of the library has one in this group of screens.
Tau fibril ThT = blocks human tau fibril formation measured by thioflavin T; P10636; recombinant tau K18 P301L, heparin-induced fibrillization, ThT fluorescence; Potency, µM (doses to about 57.4 µM), without a hit: at the top dose activity, negative = inhibition, actives largely listed as inhibitors; 270,000 tested, 2.1% active; AID 1460; further: potency means the concentration at half of the fitted maximal effect; nearly all actives have a fitted effect of over 55% in size
Target sequence (P10636 561-689 P618L limits assumed): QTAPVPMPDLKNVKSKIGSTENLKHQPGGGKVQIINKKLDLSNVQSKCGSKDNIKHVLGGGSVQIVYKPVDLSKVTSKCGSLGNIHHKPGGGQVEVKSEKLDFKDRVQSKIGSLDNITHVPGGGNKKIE
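K18 P301L tau (15 uM + 0.24 uM Alexa 594-tagged), heparin 20 uM, NaOAc pH 7, 6 h 37 C; ThT 30 uM, 1 h RT, ex 450/em 510 nm.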
Tau FP inhib = tau fibrillization inhibition (FP); AID 1468; 280,000 tested, 0.39% active; P10636; Potency, µM (top dose mostly 57.7 µM), inactives show at the highest dose activity, negative = inhibition, usual class: inhibitors; K18 P301L tau heparin fibrillization, Alexa594 FP, 6 h; further: potency means the concentration at half of the fitted maximal effect; nearly all actives have a fitted effect of over 55% in size
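Recombinant K18 P301L […], labeled with Alexa 594 at 0.24 uM over 15 uM unlabeled; heparin inducer 20 uM final; 37 C, 6 hr; FP endpoint.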
FBPA coupling cs = inhibits coupling enzyme system, counter-screen for aldolase hits | coupling enzyme system counterscreen, AmpLite Red fluorescence | activity change, negative = inhibition, % at 58.2 µM, hits read low | 290,000 tested, 0.67% active; in the data active means activity change below about -30%
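Compounds tested against the coupling enzymes alone at 57.5 uM final; readout was AmpLite Red fluorescence (525/598 nm) after 20 min at RT.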
USP1-UAF1 inh = USP1/UAF1 (human) deubiquitinase inhibition; O94782; recombinant USP1/UAF1, Ub-Rhodamine cleavage fluorescence; Potency, µM (highest dose often 57.1 µM), without a hit: top-dose activity change, negative = inhibition, most hits filed as inhibitors; 390,000 tested, 0.23% active; further: potency means the concentration at half of the fitted maximal effect; nearly all actives have a fitted effect of over 60% in size
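High-throughput fluorogenic screen: 1nM USP1/UAF1 complex, Ub-Rho substrate 150nM final, 50mM HEPES pH 7.8 with 0.5mM EDTA, 0.1 mg/ml BSA, 1mM TCEP and 0.01% Tween-20.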
Tau fluor counter = counter-screen for tau fibril formation inhibitors | 280,000 tested, 0.93% active | Potency, µM (highest dose often 57.7 µM), for the others: top-dose activity change, negative = decrease | tau K18 P301L (four-repeat tau fragment) Alexa594 fluorescence, heparin fibrillization | AID 1463; further: potency means the concentration at half of the fitted maximal effect; nearly all actives have a fitted effect of over 55% in size
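Human K18 P301L tau (15 uM unlabeled plus 0.24 uM Alexa 594-labeled, final) in 100 mM sodium acetate pH 7 was mixed with compound and 20 uM heparin and incubated 6 hr at 37 C.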
An asterisk follows results filed as active; ? = inconclusive; . = not tested or not shown; ! = a repeat was not active; [ ] = remark or other dose. Unless noted, the call rests on the fitted dose curve; in most records, active means well fitted curve in the direction sought with a large enough effect; inconclusive means small, poorly fitted or top-dose-only effect, or another doubt; inactive means no such curve, though single readings can be large; an effect the other way counts as inactive or inconclusive. On the % scale 0 is the no-effect control and ±100 the full control effect.

SMILES	Tau fibril ThT	Tau FP inhib	FBPA coupling cs	USP1-UAF1 inh	Tau fluor counter
C[C@@H]1C[C@H](C)C[C@H](C)[C@@H](O)CC(=O)O[C@H]([C@H]2CCC[C@H]2C(=O)O)C/C=C/C=C(/C#N)[C@H](O)[C@@H](C)C1	.	.	-2	.	.
COC1(C)CC(c2ccccc2)c2c(c3ccccc3oc2=O)O1 (centres undefined)	.	.	-1	.	.
O=C1CC(=O)N(c2ccccc2)C(=O)N1c1ccccc1	.	.	1	1%	.
CN1CC[C@@]2(C)c3cc(OC(=O)Nc4ccccc4)ccc3N(C)[C@@H]12	32µM*	?	.	.	?
CCCCCn1c(NC(=O)c2ccco2)c(C(=O)OCC)c2nc3ccccc3nc21	?	?	-28	7.1µM*	-23%
COc1cc(-c2nc3ccc(Cl)cn3c2Nc2ccc3c(c2)OCCO3)ccc1O	?	13%	.	-23%	10µM*[quencher]
CCOC(=O)N(C)C(=O)CSP(=S)(OCC)OCC	.	.	0	.	.
NC(Cc1ccc(N(CCCl)CCCl)cc1)C(=O)O (centres undefined)	28µM*	?	-1	.	?
O=C1C=CC(=O)C=C1	-6%	-2%	.	?	-11%
CCC(=O)C1=C(c2cccc([N+](=O)[O-])c2)N(C(=O)CC)n2c(nnc2C2CCCCC2)S1	?	-6%	.	-1%	-20%
CC(Cc1ccc(C(C)(C)C)cc1)CN1CCCCC1 (centres undefined)	.	.	1	.	.
CNc1ccc2oc(C[C@@H]3OC4(CC[C@@H]3C)O[C@H]([C@@H](C)C(=O)c3ccc[nH]3)[C@H](C)C[C@H]4C)nc2c1C(=O)O (some centres undefined)	32µM*	?	.	.	?
CCN1C(=O)c2ccccc2Sc2ccc(NC(=O)c3ccc(C)c(F)c3)cc21	5%	?	.	2%	-19%
Cc1ccc(C)c(N2CCN(c3nc4ccc(Cl)cc4n4cnnc34)CC2)c1	1%	-5%	.	?	0%
C=C1CCC(O)C/C1=C\C=C1/CCCC2(C)C1CCC2C(C)CCCC(C)C (centres undefined)	?	-6%	0	.	-26%
CCCCNC(=O)c1c(N)n(CCCOC)c2nc3ccccc3nc12	?	-9%	-39*	11µM*	?
CC1CC2OC2/C=C\C=C/C(=O)Cc2c(Cl)c(O)cc(O)c2C(=O)O1 (centres undefined)	?	-10%	3	.	-18%
COc1ccc(CCNc2nccn(-c3ccc(C)c(C)c3)c2=O)cc1OC	?	0%	.	-16%	-14%
CCOP(=O)(C1=C(O)C(=O)C(C(C)(C)C)=CC1=O)c1ccccc1 (centres undefined)	22µM*	?	-13	?	-22%
Clc1ccc(-c2nc3ccc(Cl)cn3c2CN2CCOCC2)cc1	-5%	6%	-22	-6%	3%
C[C@]12CC[C@@H]3c4ccc(O)c(O)c4CC[C@H]3[C@@H]1CC[C@@H]2O	14µM*	?	-47*	?	?
CCCOCCN(C(=O)CCl)c1c(CC)cccc1CC	.	.	0	.	.
CCCCNC(=O)Oc1c(Br)cc2sc(=O)oc2c1Br	.	?	4	.	?
C=C1C(=O)O[C@H]2C[C@@H](C)[C@@H]3C=CC(=O)[C@@]3(C)C[C@H]12	18µM*	?	6	33%	-9%
COc1ccc2c(c[n+](C)c3c4cc5c(cc4ccc23)OCO5)c1OC	13µM*	?	-39*!	.	16µM*[quencher]
CCCCc1ccc(C(=O)O)nc1	?	-5%	-67*!	-19%	-17%

Screens (PubChem)
